LASV entry inh = Lassa virus entry inhibition; Lassa virus pseudotype entry inhibition, cell reporter; Potency, µM (highest dose often 37.9 µM), inactives show top-dose activity change, negative = inhibition, most hits filed as inhibitors; actives 1.2% (n = 300,000); calls by dose curve; tested in HEK293 cells; note: potency is the fitted concentration of half-maximal effect; nearly all actives have a fitted effect of over 50% in size
MARV entry inh = blocks Marburg virus binding to or entry into cells | Marburg virus pseudotyped entry inhibition, cell reporter | Potency, µM (highest dose often 37.8 µM), for inactives: at the highest dose activity change, negative = inhibition, hits mostly inhibitors | actives 1.8% (n = 300,000); calls by dose curve; tested in HEK293 cells; note: potency is the fitted concentration of half-maximal effect
HCMV inh = human cytomegalovirus inhibition | HFF cells, HCMV-luciferase reporter, 72 h; active compounds read low | AID 1259415 | activity change, negative = inhibition, % at 57.5 µM | actives 4.5% (n = 410,000); in the data active = activity change below about -60%; inconclusive = no clear call, values can overlap the other calls; inactive = above about -39%
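Inhibition of viral replication was scored as loss of reporter luminescence in HFFs infected with HCMV-luciferase (MOI 1 PFU/cell) for 72 h; compounds tested at 2 doses, normalized to buffer and Salinomycin controls.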
FMDV antiviral = blocks foot and mouth disease virus; FMDV antiviral cell-based qHTS; actives 1.2% (n = 410,000); AID 1159524; Potency, µM (highest dose often 57.9 µM), for inactives: at the top dose activity change, negative = inhibition, most hits filed as inhibitors; calls by dose curve; tested in HEK293T cells; note: read-out not given here; potency is the fitted concentration of half-maximal effect; nearly all actives have a fitted effect of over 45% in size
* hit, by the source's call; ? = inconclusive; · = no result shown; [ ] = another dose, or the depositor's remark. Shown are actives, neighbours in structure and some others; about 6.2% of the full set was active somewhere. % is set by controls: 0 for no effect and ±100 for the full control effect.

SMILES	LASV entry inh	MARV entry inh	HCMV inh	FMDV antiviral
CCCCN1C(=O)Cc2c1nc(N)c1c(N)nc(N(CCC)CCC)c(C#N)c21	-0.6%	14.6%	-22.4	12.6%
Cc1ccc(C)n1C1C(=O)N(C)c2ccc(OC(F)(F)F)cc21 (stereo not given)	·	·	-1.2	·
O=C(C[n+]1ccn(-c2ccccc2)c1)c1ccc([N+](=O)[O-])cc1	·	·	-63.5*	-24.1%
NC(=O)COc1ccc(C(=O)/C=C2/C(=O)Nc3ccccc32)cc1	?	?	-19.1	?
CC1=C(C(=O)Nc2ccc(C)cc2C)C(c2sccc2C)n2ncnc2N1 (stereo not given)	1.5%[46.1 µM]	·	7.9	2.2%
Cc1cc(C(=O)O/N=C(\N)c2ccc(C(C)(C)C)cc2)no1	·	·	-69.4*	27.3%
O=C(O)c1ccc(N=NNc2cccc([N+](=O)[O-])c2)cc1	?	?	60.7	-18.6%
CCC(=O)c1cn(CC(=O)Nc2ccccc2)c2ccccc12	?	?	3.1	-6.2%
Cc1noc(C)c1-c1cc(Nc2ccccc2)ncn1	·	·	·	-8.2%
CCCNC(=O)C1Cc2cc(S(=O)(=O)N3CCCCCC3)ccc2N1C(C)=O (stereo not given)	-14.2%[46.1 µM]	·	0.3	-15.1%
CCc1ccc2[nH]c(=O)c(C3C(C#N)=C(N)Oc4c3ccc3cccnc43)cc2c1 (stereo not given)	-17.4%	?	-4.3	-3.1%
Cc1ccc(OCC(=O)Nc2ccc(OCc3cc(=O)n4ccsc4n3)cc2)cc1C	13.8%[46.1 µM]	-1.3%[46.1 µM]	-6.4	-1.0%
CC(=O)N1c2ccc(S(=O)(=O)N3CCC(C(=O)Nc4cccc(C)c4)CC3)cc2CC1C (stereo not given)	?	?	-68.5*	?
CCOC(=O)N1CCN(S(=O)(=O)c2cc(OCC(=O)NC3CCCCC3)c(C)cc2Cl)CC1	17.8%	?	-69.7*	-0.3%
Cc1ccc(Cl)cc1Nc1nn2c(=O)c3ccc(C(=O)NCc4cccs4)cc3nc2s1	-27.3%[46.1 µM]	·	-98.3*	?
CCCCOc1ccc(C(=O)Nc2ccc3c(c2)N(C(C)=O)CCC3)cc1	5.6%[46.1 µM]	·	?	3.16µM*
Cc1nn2c(=O)cc(COC(=O)c3ccc(NC(=O)C4CCCCC4)cc3)nc2s1	3.9%[46.1 µM]	·	-64.6*	11.2µM*
O=C(Nc1ccccc1F)Nc1ccccc1F	·	·	-24.6	41.9%
COc1ccccc1N1CCN(C(=O)c2cccc3c(=O)c(C)c(-c4ccccc4)oc23)CC1	·	-4.7%	-66.4*	-2.0%
C[C@H](CO)N1C[C@H](C)[C@@H](CN(C)S(C)(=O)=O)OCc2cn(nn2)CCCC1=O	·	·	-2.4	·
CC(=O)c1c(C)[nH]c(C(=O)OCC(=O)N2CCN(S(=O)(=O)c3ccc(C)cc3C)CC2)c1C	?	-27.9%	29.8	20µM*
CC1(C(=O)NS(=O)(=O)c2ccccc2)CCN1C(=O)CC1CCCC1 (stereo not given)	·	·	9.5	-8.7%
CC(C)c1cc(C(C)C)c(S(=O)(=O)N2CCNCC2)c(C(C)C)c1	?	10µM*	-18.0	-6.6%
COc1ccc(-c2n[nH]c(C)c2-c2cnn(-c3ccccc3)c2)c(O)c1C	-15.9%	-27.3%	-77.4*	5.1%
S=C(NCc1ccccc1)N1CCn2cccc2C1c1cccnc1 (stereo not given)	?	?	-71.5*	36.3%
SMILES	LASV entry inh	MARV entry inh	HCMV inh	FMDV antiviral
COc1cc(CNCCCN2CCOCC2)cc(Br)c1OCc1ccc(Cl)cc1	·	·	-99.5*	39.8µM*
O=C(CSc1nc2ccccc2[nH]1)Nc1c(F)cccc1F	?	-25.1%[46.1 µM]	-84.9*	15.4%
COc1cc(C(=O)N2CCc3c([nH]c4ccccc34)C2c2ccc(F)cc2)cc(OC)c1OC (stereo not given)	8.91µM*	·	28.6	-14.2%
CC(Oc1cc(-n2cnc3ccc(OC4CCN(C)CC4)cc32)sc1C(N)=O)c1ccccc1Cl (stereo not given)	0.199µM*	·	·	·
Cc1ccc(C(=O)NCC(c2ccc3c(c2)OCO3)N2CCOCC2)cc1C (stereo not given)	19.0%[46.1 µM]	·	-11.1	-14.3%
Cc1cccc(NC(=O)CCc2nc3sc4c(c3c(=O)[nH]2)CCCC4)c1	?	?	9.4	5.4%
Cc1cc2oc(=O)cc(C)c2cc1NC(=O)CCl	?	?	-100.4*	?
CC(C)CN(CCCNC(=O)c1cc(-c2cccs2)nc2ccccc12)CC(C)C	0.9%[46.1 µM]	?	-10.5	-12.5%
Cc1ccc(Cn2c(=N)n(CC(O)c3ccco3)c3ccccc32)cc1 (stereo not given)	-20.8%	11.2µM*	-26.3	?
CCCCCn1c(CN2CCN(c3cccc(Cl)c3)CC2)nc2c1c(=O)n(C)c(=O)n2C	7.2%	?	-39.5	·
O=[N+]([O-])c1cc(S(=O)(=O)N2CCCC2)ccc1O	7.0%	?	15.6	-10.3%
O=C(NCc1ccc2c(c1)OCO2)c1ccc2c(c1)N(Cc1c(F)cccc1Cl)C(=O)CS2	?	?	-77.9*	-18.9%
COC(=O)c1ccc(CN2C(=O)[C@@]3(CC(C)=CC[C@@H](C)O3)c3ccccc32)cc1	·	-29.1%[14.2 µM]	·	·
CCC(=O)Nc1nnc2n1CCS2	1.3%[46.1 µM]	·	0.4	17.3%
CCOC(=O)C1(Cc2cccc(OC)c2)CCN(Cc2ccc(C)s2)CC1	4.47µM*	5.01µM*	-3.0	?
CC(Sc1ncn[nH]1)C(=O)NCc1ccccc1 (stereo not given)	-1.5%[46.1 µM]	13.8%[46.1 µM]	-98.6*	-27.3%
COc1ccc(CCNC(=O)Nc2nc(C(N)C3CCCCC3)cs2)cc1OC (stereo not given)	·	·	17.8	-10.2%
Cc1cc2cc(C)c3nnc(SCC(=O)NCc4ccco4)n3c2cc1C	-12.7%	?	-79.2*	·
CCCc1cc(-c2ccc(O)c(OCC)c2)c(C#N)c(N)n1	10.2%	-11.6%	43.5	-17.2%
C/C=C1/C[N@@+]2(C)CC[C@]34C(=C(C=O)[C@H]1C[C@H]32)Nc1ccccc14	·	·	·	-10.6%
COc1ccc(/C=C/C(=O)c2cc(Br)ccc2O)cc1OC	·	·	-26.4	-24.5%
COc1ccc(OC)c(CN2CCOc3ccc(CN4CCC(O)(c5cccnc5)CC4)cc3C2)c1	·	·	·	0.1%
CC(C)C[C@H]1COc2c(Cl)cccc2S(=O)(=O)N1Cc1ccc(F)cc1F	·	·	-12.8	·
COc1ccc(CC(=O)NNc2ncnc3c2cnn3-c2ccccc2)cc1	5.17µM*	23.9%	-7.1	-9.3%
Cc1ccc(NC(=O)c2cc(C)n(-c3ccccc3)c2C)cc1	2.82µM*	2.24µM*	-93.0*	?
SMILES	LASV entry inh	MARV entry inh	HCMV inh	FMDV antiviral
COC(=O)c1[nH]c2ccc(C)cc2c1NC(=O)CN1CCN(Cc2ccccc2)CC1	?	-19.8%	-10.2	?
C=CCn1c(SCC(=O)N2CC(=O)Nc3ccccc32)nc2scc(-c3cccs3)c2c1=O	14.6µM*	?	-10.0	?
CC1CCCC=CC2CC(OC(=O)CN(C)C)CC2C(O)C=CC(=O)O1 (stereo not given)	1.41µM*	?	-97.6*	-17.9%
CC(=O)NC(c1cccc([N+](=O)[O-])c1)c1ccc2cccnc2c1O (stereo not given)	?	?	-102.3*	-26.3%
Cc1cccc(NC(=O)/C(C#N)=C/c2cn(CC(=O)NCc3ccco3)c3ccccc23)c1C	-26.5%	-44.8%	-82.3*	0.0%
Cc1cccn2c(CNCC3OCCc4ccccc43)c(C(=O)N3CCCCC3)nc12 (stereo not given)	-38.3%	10µM*	?	-23.2%
